S1P2 agonist – activates the human S1P2 receptor; O95136; S1P2-expressing cell line, agonist reporter read-out; activation, % at 4.5 µM; hit rate 0.46% among 97,000; in the data active = activation above about 16%;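 also: 0% = vehicle low control and 100% = maximal reference agonist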
Target sequence (O95136 whole entry, looked up): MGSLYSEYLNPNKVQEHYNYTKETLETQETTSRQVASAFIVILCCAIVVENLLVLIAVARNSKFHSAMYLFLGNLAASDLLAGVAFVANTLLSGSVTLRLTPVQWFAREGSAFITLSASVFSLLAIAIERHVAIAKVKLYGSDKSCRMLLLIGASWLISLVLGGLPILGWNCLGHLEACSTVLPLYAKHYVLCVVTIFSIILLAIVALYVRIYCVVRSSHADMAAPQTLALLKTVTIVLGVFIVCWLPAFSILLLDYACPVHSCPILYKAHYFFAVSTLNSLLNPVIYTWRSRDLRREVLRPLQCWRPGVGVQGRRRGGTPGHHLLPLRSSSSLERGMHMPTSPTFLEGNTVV
Calb biofilm kill – kills Candida albicans biofilms | AID 834 | C. albicans biofilm + clotrimazole, Alamar Blue | hit rate 0.14% among 85,000 | inhibition, % at 6 µM;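 active = inhibition above 20%; inactive = inhibition below 20%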;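 also: preformed 24 hr biofilms exposed to compound for 48 hr; 0% = biofilm without compound and 100% = blank killed by clotrimazole plus chlorhexidine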
GALR2 ag – agonists of human galanin receptor 2 (GALR2). AID 803. GALR2-expressing cells, agonist activation read-out. O43603. hit rate 0.48% among 140,000. activation, % (test concentration not listed); in the data active = activation above about 5%, passing the limit was not always enough;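 also: 0% = vehicle buffer wells and 100% = reference agonist at full effect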
S1P2 blocker – antagonists of human S1P2 receptor; hit rate 0.21% among 97,000; inhibition, % at 5 µM; cell-based S1P2 antagonist assay, inhibition at 5 uM; in the data active = inhibition above about 45%;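 also: CRE beta-lactamase reporter cells expressing human S1P2 stimulated with S1P; 0% = agonist at EC80 alone and 100% = agonist plus reference antagonist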
GALR2 antag – blocks the human galanin receptor 2 | O43603 | GALR2-expressing cells, antagonist mode | inhibition, % at 4 µM | hit rate 0.39% among 140,000 | AID 828;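 also: cells stimulated with galanin 1-16 at roughly its EC80; 0% = agonist challenge control and 100% = basal control without agonist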
Phagocytosis inh – macrophage phagocytosis inhibition. J774A.1 macrophage IgG-bead phagocytosis, imaging. inhibition, % at 5 µM. hit rate 0.07% among 110,000. AID 1029;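 active = inhibition above the mean of the plate negative controls plus 5 SD, cut at about 13% in these data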;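 also: phagocytic index as fraction of beads internalized from green versus red external bead signal; plate controls were DMSO negative control for no effect and cytochalasin-D positive control for full effect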
GALR2 agon conf – confirmation of human galanin receptor 2 (GALR2) agonists. shares compounds with GALR2 ag. GALR2-expressing cells, agonist activation. activation, % at 5.6 µM. hit rate 10% among 460; in the data active = activation above about 8.4%;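 also: 0% = buffer-only vehicle wells and 100% = full reference agonist response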
BLA act counter – activates beta-lactamase reporter in GALR2 agonist counterscreen; shares compounds with GALR2 ag; CHO NFAT-bla reporter, beta-lactamase FRET activation; activation, % at 5.6 µM; hit rate 10% among 460; AID 865;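 active = activation above the screen-wide mean activation plus 3 SD, cut at about 8% in these data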;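 also: 0% = DMSO with PBS wells and 100% = thapsigargin positive control wells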
GALR2 ant conf – confirmation of human galanin receptor 2 (GALR2) antagonists | shares compounds with GALR2 antag | GALR2-expressing cells, antagonist mode, inhibition | inhibition, % at 4 µM | hit rate 60% among 480 | AID 866;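 also: cells stimulated with galanin at about its EC80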
BLA inh counter – inhibits beta-lactamase reporter in GALR2 antagonist counterscreen. shares compounds with GALR2 antag. CHO NFAT-BLA reporter, beta-lactamase FRET, thapsigargin-stimulated. inhibition, % at 4.2 µM. hit rate 36% among 480. AID 867;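 active = inhibition above the mean inhibition across tested compounds plus 3 SD, cut at about 27% in these data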;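 also: 0% = 500 nM thapsigargin stimulated wells and 100% = unstimulated BSA only wells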
An asterisk follows results filed as active; · = no result shown. Most compounds without a hit are left out; they make up all but 1.3% or so of the library. Rule as the data show it, unless noted: active = inhibition above about 27%; inactive = the rest.

SMILES	S1P2 agonist	Calb biofilm kill	GALR2 ag	S1P2 blocker	GALR2 antag	Phagocytosis inh	GALR2 agon conf	BLA act counter	GALR2 ant conf	BLA inh counter
CCSc1nnc(-c2cccnc2)n1-c1ccc(C)c(Cl)c1	-3.4	1.5	8.9	-6.4	-32.2	-0.8	0.0	-0.2	·	·
COc1ccc(CNC(=O)CN2CCC(C(=O)c3ccc(OC)cc3)CC2)cc1	-6.3	-0.5	-0.1	18.6	-0.8	-0.7	·	·	·	·
CCOC(=O)C1(C)NC(c2ccco2)C2C(=O)N(c3ccc(C)cc3)C(=O)C21 (stereo not drawn)	-8.8	3.4	-2.2	1.0	2.0	·	·	·	·	·
Brc1ccc(-c2ccc(/C=N/Nc3nc4ccccc4[nH]3)o2)cc1	·	·	22.8*	·	28.9*	4.2	9.5*	17.5*	19.1	13.0
CCCCCCCNC(=O)c1ccc(N2CCC3(CC2)OCCO3)c([N+](=O)[O-])c1	·	·	-2.1	·	-2.2	-2.1	·	·	·	·
CCC(=O)c1ccc(N2CCN(C(=O)COc3ccc(F)cc3)CC2)c(F)c1	-4.6	7.6	-0.2	9.8	3.7	-4.2	·	·	·	·
O=C(CSc1ncn[nH]1)Nc1c(Br)cc([N+](=O)[O-])cc1Br	·	·	-1.9	·	-4.3	-1.7	·	·	·	·
Cc1ccc(-c2nc3ccccc3[nH]2)cc1NC(=O)/C=C/c1ccco1	-8.4	·	-1.7	7.2	-3.1	0.4	·	·	·	·
Nc1nnc(SC2CC(=O)N(c3ccccc3)C2=O)s1 (stereo not drawn)	-4.9	1.7	-3.4	-11.0	5.8	0.2	·	·	·	·
CCOC(=O)N1CCC(N2C(=O)c3ccc(C(=O)Nc4ccc(F)cc4F)cc3C2=O)CC1	·	2.1	-1.0	·	28.0*	-0.4	·	·	-1.9	0.2
CC1=C/C(=N\OS(=O)(=O)c2ccccc2)C(C(C)C)=CC1=O	·	·	9.6*	·	47.1*	-2.9	11.3*	3.1	52.5*	29.2*
O=C(Nc1ccccc1-c1nnn(CC(=O)N2CCCc3ccccc32)n1)c1ccc(Cl)cc1	-2.6	3.0	27.7*	-15.8	5.3	·	-0.6	-1.6	·	·
COc1ccc(NC(=O)C2(c3ccc(NC(=O)c4ccc(OC(C)=O)cc4)cc3)CCCC2)cc1	-2.3	·	-1.4	-18.3	-3.9	·	·	·	·	·
NS(=O)(=O)c1ccc(CCNc2nc3c(-c4cccc(F)c4)nnn3c3ccccc23)cc1	·	·	11.1*	·	18.0	-3.5	2.8	2.1	·	·
COc1ccccc1NC(NC(=O)c1ccccn1)C(Cl)(Cl)Cl (stereo not drawn)	·	·	-2.1	·	1.9	-7.5	·	·	·	·
O=C(Cn1c(COc2ccccc2)nc2ccccc21)Nc1cc(Cl)ccc1Cl	·	·	10.1*	·	1.3	-11.1	3.7	5.4	·	·
Cn1c2c(c(=O)n(C)c1=O)C(C(F)(F)F)(C(F)(F)F)N=C(c1ccc(Cl)cc1)N2	-7.9	·	-0.9	85.6*	67.8*	·	·	·	72.5*	58.0*
CCOC(=O)N1CCC(NC(=O)Cn2ncc3c2-c2cc(C)ccc2OC3)CC1	-8.7	3.5	-1.6	-8.6	4.1	-0.3	·	·	·	·
Cn1c(=O)n(Cc2ccccc2F)c(=O)c2c1nc1n2CCCN1CCc1ccccc1	-13.8	2.6	1.2	-1.0	-4.5	0.1	·	·	·	·
CC(C)N1C(=O)S/C(=C/c2ccc3c(c2)n(C)c(=O)n3C)C1=O	0.1	·	96.9*	-4.9	3.1	4.2	-0.2	0.8	·	·
CCc1ccccc1NC(=S)N1CCN(c2ccccn2)CC1	·	·	-2.5	·	28.1*	-0.4	·	·	12.1	-3.1
COc1ccc(C(=O)c2sc(NC(C)C)nc2N)cc1OC	-1.7	4.6	-2.9	7.7	2.1	-3.8	·	·	·	·
O=C(OCn1ncc(Br)c(Br)c1=O)c1ccc(F)cc1	-2.1	-4.2	-5.1	53.8*	79.5*	-0.5	·	·	92.4*	94.7*
COc1ccc(C(=O)NCCn2cc(SCC(=O)NCc3ccco3)c3ccccc32)cc1	-5.7	·	-0.2	3.5	1.1	0.1	·	·	·	·
COc1ccc(Cl)cc1NC(=O)N1CCN(C2CCCCC2)CC1	-3.3	5.1	-1.8	0.9	10.0	-0.6	·	·	·	·
Fc1ccc(NCc2cccnc2)cc1	3.8	6.4	36.4*	-21.9	-13.9	-1.0	-0.8	-0.9	·	·
CCOC(=O)c1c(C#N)c(SCC(=O)Nc2ccc(OC)cc2)nc2c1CN(CC)CC2	-2.5	0.0	67.2*	4.0	-1.3	-0.4	0.5	-0.6	·	·
COc1cccc(C(=O)c2sc(NC(C)C)nc2N)c1	·	8.4	-3.4	·	39.9*	·	·	·	9.7	-1.5

Screening data: PubChem, several laboratories
